Assay results taken from the supplement of paper PMC8975748.
Where a name gives a salt, the structure may show the parent alone. ± gives the standard deviation of the averaged measurements.

Tests used:
[1] = test system: Saccharomyces cerevisiae BY4741 SeMeCo community; assay: mean cell size (pixel area) (pixels); higher = larger cells; conditions: 10 µM; 24 h; SM minimal medium
In short: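 Harmony analysis of automated confocal images of paraformaldehyde-fixed yeast gave the mean cell pixel area per well. The yeast was a Saccharomyces cerevisiae BY4741 community carrying four plasmids, each with a fluorescent marker and each complementing one auxotrophy, incubated for 24 h in SM medium containing drug at a final 10 µM in 384-well plates. Results are averaged over 3 replicates. Same SeMeCo high-content imaging drug screen: Selleck FDA-approved drugs at 10 µM, 24 h in SM medium, 384-well plates, 3 replicates.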

[2] = test system: Saccharomyces cerevisiae BY4741 SeMeCo community; assay: z-score of prototroph abundance vs DMSO median; higher = larger share of this subpopulation than in DMSO controls; conditions: 10 µM; 24 h; SM minimal medium; subpopulation (auxotrophy): Prototroph
In short: (§1)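 Four plasmids, each restoring a single auxotrophy and encoding a distinct fluorescent protein, were carried by a Saccharomyces cerevisiae BY4741 community. After overnight growth to OD600 1.0 and dilution to 0.3, 70 µl per well was grown for 24 h in minimal SM medium on 384-well plates acoustically predosed with library drugs at 10 µM final. Following paraformaldehyde fixation, automated confocal microscopy was used, with single-auxotroph fluorescent strains defining thresholds and autofluorescence correction. Subpopulation abundance was then scored as a z-score against the vehicle-well median.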

[3] = test system: Saccharomyces cerevisiae BY4741 SeMeCo community; assay: z-score of subpopulation abundance vs DMSO median, subpopulation auxotrophic for M; higher = larger share of this subpopulation than in DMSO controls; conditions: 10 µM; 24 h; SM minimal medium; subpopulation (auxotrophy): M
In short: as §1

[4] = test system: Saccharomyces cerevisiae BY4741 SeMeCo community; assay: z-score of subpopulation abundance vs DMSO median, subpopulation auxotrophic for L; higher = larger share of this subpopulation than in DMSO controls; conditions: 10 µM; 24 h; SM minimal medium; subpopulation (auxotrophy): L
In short: as §1

[5] = test system: Saccharomyces cerevisiae BY4741 SeMeCo community; assay: z-score of subpopulation abundance vs DMSO median, subpopulation auxotrophic for U; higher = larger share of this subpopulation than in DMSO controls; conditions: 10 µM; 24 h; SM minimal medium; subpopulation (auxotrophy): U
In short: as §1

[6] = test system: Saccharomyces cerevisiae BY4741 SeMeCo community; assay: z-score of subpopulation abundance vs DMSO median, subpopulation auxotrophic for H; higher = larger share of this subpopulation than in DMSO controls; conditions: 10 µM; 24 h; SM minimal medium; subpopulation (auxotrophy): H
In short: as §1

[7] = test system: Saccharomyces cerevisiae BY4741 SeMeCo community; assay: z-score of subpopulation abundance vs DMSO median, subpopulation auxotrophic for LU; higher = larger share of this subpopulation than in DMSO controls; conditions: 10 µM; 24 h; SM minimal medium; subpopulation (auxotrophy): LU
In short: as §1

[8] = test system: Saccharomyces cerevisiae BY4741 SeMeCo community; assay: z-score of subpopulation abundance vs DMSO median, subpopulation auxotrophic for LM; higher = larger share of this subpopulation than in DMSO controls; conditions: 10 µM; 24 h; SM minimal medium; subpopulation (auxotrophy): LM
In short: as §1

[9] = test system: Saccharomyces cerevisiae BY4741 SeMeCo community; assay: z-score of subpopulation abundance vs DMSO median, subpopulation auxotrophic for HM; higher = larger share of this subpopulation than in DMSO controls; conditions: 10 µM; 24 h; SM minimal medium; subpopulation (auxotrophy): HM
In short: as §1

[10] = test system: Saccharomyces cerevisiae BY4741 SeMeCo community; assay: z-score of subpopulation abundance vs DMSO median, subpopulation auxotrophic for HU; higher = larger share of this subpopulation than in DMSO controls; conditions: 10 µM; 24 h; SM minimal medium; subpopulation (auxotrophy): HU
In short: as §1

[11] = test system: Saccharomyces cerevisiae BY4741 SeMeCo community; assay: z-score of subpopulation abundance vs DMSO median, subpopulation auxotrophic for UM; higher = larger share of this subpopulation than in DMSO controls; conditions: 10 µM; 24 h; SM minimal medium; subpopulation (auxotrophy): UM
In short: as §1

[12] = test system: Saccharomyces cerevisiae BY4741 SeMeCo community; assay: z-score of subpopulation abundance vs DMSO median, subpopulation auxotrophic for HL; higher = larger share of this subpopulation than in DMSO controls; conditions: 10 µM; 24 h; SM minimal medium; subpopulation (auxotrophy): HL
In short: as §1

[13] = test system: Saccharomyces cerevisiae BY4741 SeMeCo community; assay: z-score of subpopulation abundance vs DMSO median, subpopulation auxotrophic for HLU; higher = larger share of this subpopulation than in DMSO controls; conditions: 10 µM; 24 h; SM minimal medium; subpopulation (auxotrophy): HLU
In short: as §1

[14] = test system: Saccharomyces cerevisiae BY4741 SeMeCo community; assay: z-score of subpopulation abundance vs DMSO median, subpopulation auxotrophic for HLM; higher = larger share of this subpopulation than in DMSO controls; conditions: 10 µM; 24 h; SM minimal medium; subpopulation (auxotrophy): HLM
In short: as §1

[15] = test system: Saccharomyces cerevisiae BY4741 SeMeCo community; assay: z-score of subpopulation abundance vs DMSO median, subpopulation auxotrophic for HUM; higher = larger share of this subpopulation than in DMSO controls; conditions: 10 µM; 24 h; SM minimal medium; subpopulation (auxotrophy): HUM
In short: as §1

[16] = test system: Saccharomyces cerevisiae BY4741 SeMeCo community; assay: z-score of subpopulation abundance vs DMSO median, subpopulation auxotrophic for LUM; higher = larger share of this subpopulation than in DMSO controls; conditions: 10 µM; 24 h; SM minimal medium; subpopulation (auxotrophy): LUM
In short: as §1

[17] = test system: Saccharomyces cerevisiae BY4741 SeMeCo community; assay: z-score of subpopulation abundance vs DMSO median, subpopulation auxotrophic for HLUM; higher = larger share of this subpopulation than in DMSO controls; conditions: 10 µM; 24 h; SM minimal medium; subpopulation (auxotrophy): HLUM
In short: as §1

SMILES	mean cell size [1]	z-score of prototroph abundance [2]	z-score of subpopulation abundance [3]	z-score of subpopulation abundance [4]	z-score of subpopulation abundance [5]	z-score of subpopulation abundance [6]	z-score of subpopulation abundance [7]	z-score of subpopulation abundance [8]	z-score of subpopulation abundance [9]	z-score of subpopulation abundance [10]	z-score of subpopulation abundance [11]	z-score of subpopulation abundance [12]	z-score of subpopulation abundance [13]	z-score of subpopulation abundance [14]	z-score of subpopulation abundance [15]	z-score of subpopulation abundance [16]	z-score of subpopulation abundance [17]
CC/C(=C(/CC)c1ccc(O)cc1)c1ccc(O)cc1 [Diethylstilbestrol]	12.85 ± 0.035	1.5	0.52	-0.38	-1.17	0.17	-1.48	-0.03	-0.17	-1.29	-1.59	-0.25	-1.06	-0.67	-1.46	-1.01	-1.31
C[C@H]1[C@H](NC(=O)/C(=N\OC(C)(C)C(=O)O)c2csc(N)n2)C(=O)N1S(=O)(=O)O [Aztreonam]	12.5 ± 0.18	-0.5	0.26	0.74	-0.07	-0.29	0.39	0.99	0.36	-0.08	0.13	0.25	0.52	1.34	-0.1	0.97	0.34
CC1(C)[C@H](C(=O)O)N2C(=O)C[C@H]2S1(=O)=O [Sulbactam]	12.3 ± 0.16	0.75	0.57	0.57	-0.63		-0.53	1.07	-0.43	-0.07	-0.39	-0.53	-0.86	-1.04	-0.35	-0.1	-0.44
COc1ccc(C(C)=O)c(O)c1 [Paeonol]	12.4 ± 0.15	-0.25	-0.69	0.17	0.71	0.01	0.12	0.14	-0.35	0.44	0.01	-0.25	-0.12	-0.22	0.18	-0.79	0.01
Cc1onc(-c2ccccc2)c1C(=O)N[C@@H]1C(=O)N2[C@@H]1SC(C)(C)[C@@H]2C(=O)O [Oxacillin sodium monohydrate]	12.04 ± 0.12	-0.42	0.02	0.52	0.36	-0.05	0.83	0.23	-0.14	0.32	0.41	0.94	0.2	-0.54	0.65	0.47	0.03
COc1cccc2c1C(=O)c1c(O)c3c(c(O)c1C2=O)C[C@@](O)(C(=O)CO)C[C@@H]3O[C@H]1C[C@H](N)[C@H](O[C@@H]2CCCCO2)[C@H](C)O1 [Pirarubicin]	12.3 ± 0.17	2.14	-12	0.11	5.25	-1.05	4.15	-3.84	-5.17	4	-3.46	0.37	2.71	-1.27	-1.83	-0.26	1.36
CCN(CC)C(=O)N1CCN(C)CC1 [Diethylcarbamazine citrate]	12.6 ± 0.14	0.16	-0.11	-0.21	0.67		0.3	-0.13	-0.19	-0.43	0.18	-1.04	-0.06	0.15	0.13	-0.5	-0.66
CN(C)[C@@H](CCOc1cccc2ccccc12)c1ccccc1 [Dapoxetine HCl]	12.3 ± 0.037	0.05	-0.23	0.84	-0.41		0.55	0.47	-0.39	-0.49	-0.35	0.57	1.25	-0.47	-0.28	0.92	-0.01
CCCSc1ccc2[nH]c(NC(=O)OC)nc2c1 [Albendazole]	12.59 ± 0.075	-0.36	0.54	-0.04	0.62	-0.51	0.31	0.33	0.37	-0.61	0.26	-0.39	0.38	0.74	-0.14	-0.08	0.29
CCC[C@@H]1C[C@@H](C(=O)N[C@@H]([C@H]2O[C@H](SC)[C@H](O)[C@@H](O)[C@H]2O)[C@H](C)Cl)N(C)C1 [Clindamycin HCl]	12.61 ± 0.074	-0.3	0.72	0.8	-0.42		-0.2	0.83	0.38	-0.26	0.35	0.26	-0.02	0.06	-0.28	0.28	0.72
CC1CCc2cc(F)cc3c(=O)c(C(=O)O)cn1c23 (stereo unspecified) [Flumequine]	12.3 ± 0.18	1.18	-1.12	-0.69	0.29		-0.58	-1.29	-1.42	0.37	-1.16	-0.81	0.18	-0.73	-0.88	-0.22	0.55
CN(CCN1CCC(OC(=O)Nc2ccccc2-c2ccccc2)CC1)C(=O)c1ccc(CN2CCC(C(N)=O)CC2)cc1 [Revefenacin]	12.17 ± 0.043	-0.26	1.54	-0.42	0.17	-0.6	0.12	0.16	0.49	-0.27	0.92	-0.32	-0.13	-0.49	0.24	0.17	-0.7
C[C@]1(Cn2ccnn2)[C@H](C(=O)O)N2C(=O)C[C@H]2S1(=O)=O [Tazobactam]	12.4 ± 0.26	-0.17	-0.32	-0.56	0.75		0.66	-0.39	-0.74	0.31	0.66	-0.38	0.12	-0.56	-0.01	0.22	0.69
CC(C)n1c(/C=C/C(O)CC(O)CC(=O)O)c(-c2ccc(F)cc2)c2ccccc21 (stereo unspecified) [Fluvastatin Sodium]	12.1 ± 0.16	-11	6.6	-1.3	0.84		1.08	-0.26	17.4	7.53	8.31	7.24	4.2	21.3	12.8	4.75	14
